Results as given in the OligoGym collection.

Biological target: RASSF3
Assay: pooled miR-30 sensor sort-seq; sequence = guide strand
Conditions: shRNA

Compared with TATTTATGAACTTTCTCTTTGA, TTTCTCTTTGATCTCCTCTTTG is lower in sensor-assay potency score (higher = more potent): -0.498 for the first, -0.943 for the second.

Going from TTTATGAACTTTCTCTTTGATC to TGTATTTATGAACTTTCTCTTT, the sensor-assay potency score (higher = more potent) rises from -0.905 to -0.702.

First: TTTGCTGAGGTAACTGTGGGTT
Second: TTCATCTTCTTCCTTGTCCAAG
The sensor-assay potency score (higher = more potent) of the first is higher: 0.0248 for the first, -0.91 for the second.

Going from TCTCTTTCTCAACATCTTGTTG to TTGTCTGTGACTGCTAAGTTGT, the sensor-assay potency score (higher = more potent) rises from -1.22 to -0.937.

First: TTTGATCTCCTCTTTGCTGAGG
Second: TTCAAGGTCATCTTCAACTTGT
The sensor-assay potency score (higher = more potent) of the first is lower: -0.279 for the first, 0.533 for the second.

Compared with TCTTTGATCTCCTCTTTGCTGA, TAAGTTGTATTTATGAACTTTC is lower in sensor-assay potency score (higher = more potent): -0.385 for the first, -0.5 for the second.

Biological target: RASSF5
Assay: as above
Conditions: shRNA

First: TTGTCCGTCCTTGTGTATCCGC
Second: TTCTGGAAGAGCACTTGTCCGT
The sensor-assay potency score (higher = more potent) of the first is lower: -0.676 for the first, -0.498 for the second.

Going from TTATATATAGCTATATGCCTTT to TTCTCTCGCGTGTTGTAGCTGT, the sensor-assay potency score (higher = more potent) rises from -0.531 to 0.0292.

Compared with TTCTCCTTTAGCACAAAGCTGA, TCGCGTGTTGTAGCTGTCGATC is lower in sensor-assay potency score (higher = more potent): -0.406 for the first, -1.47 for the second.

Going from TTGTCCACAACCATGAACTTCT to TTAAGTGTGAACAACAGGCACC, the sensor-assay potency score (higher = more potent) falls from 0.0348 to -0.19.

First: TAGCTGTCGATCTTCTGCTTGA
Second: TTAAAAAGTGCAAACTTCTGGG
The sensor-assay potency score (higher = more potent) of the first is lower: -0.141 for the first, 0.479 for the second.

Going from TGAAGCTACACGAACAAGCTTG to TTTACAGTTAGTGCAGCGCAGC, the sensor-assay potency score (higher = more potent) falls from 0.101 to -1.3.

Biological target: RASSF8
Assay: as above
Conditions: shRNA

Going from TAAGGCTATGACAACCTCCTGG to TATTTCATTAGATTCCAGCTGT, the sensor-assay potency score (higher = more potent) rises from 0.0646 to 1.11.

Going from TTGATCTTTTGCTCTAGACGGA to TTCTATTTCATTAGATTCCAGC, the sensor-assay potency score (higher = more potent) rises from -0.232 to -0.148.

Going from TTCTCTATAAGGGTGTACCTTC to TTGAAGTTGATCCTTCAGCTGT, the sensor-assay potency score (higher = more potent) rises from -0.973 to -0.249.

Compared with TTAGCTTCTTCAACTCATCTGC, TATTTCTTGAAGTTGATCCTTC is higher in sensor-assay potency score (higher = more potent): 0.759 for the first, 0.825 for the second.

Going from TTTGCAGTTATTCAGCACCTTT to TTGATTGATTTGTCAATCTGAG, the sensor-assay potency score (higher = more potent) rises from -1.3 to -0.187.

Going from TTAATTTGTTTTCACATTCTGT to TACATCGTTTCTTTTGATCTTT, the sensor-assay potency score (higher = more potent) falls from -0.415 to -0.624.

Biological target: RBFOX1
Assay: as above
Conditions: shRNA

Going from TTATTCATTATCTAGCATCTGT to AAACATTTGTCTGAGGTCCGGA, the sensor-assay potency score (higher = more potent) falls from 0.299 to 0.142.

First: TTACATAATATAGCACTCTGGA
Second: TTTTTATTCATTATCTAGCATC
The sensor-assay potency score (higher = more potent) of the first is higher: -0.421 for the first, -0.945 for the second.
